Assay outcomes from PubChem BioAssay.
PME-1 primary = PME-1 inhibitors via competitive probe labeling, primary screen, biochemical, fluorescence polarization, FP-Rh probe, HTS; recombinant PME-1; inhibition, % at 5.9 µM; 320,000 compounds, 0.53% hits; AID 2130, 2009;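 active = inhibition above the campaign mean of all compounds plus 3 SD, cut at about 26% in these data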;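 note: competitive labeling of PME-1 active site by serine hydrolase directed probe; 0% = PME-1 with DMSO and 100% = wells lacking PME-1 enzyme; inhibitors block probe labeling so polarization falls and inhibition rises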
Fam108B counter = mouse Fam108B serine hydrolase inhibitors, primary screen, counter-screen for RBBP9 inhibitor project, biochemical, fluorescence polarization; recombinant Fam108B, FP-Rh probe fluorescence polarization; inhibition, % at 9.51 µM; 300,000 compounds, 0.33% hits;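 active = inhibition above the screen mean inhibition plus 3 SD, computed separately per campaign, cut at about 18% in these data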;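 note: inhibitors lower polarization as less probe binds the enzyme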
PREPL inhibitor = PREPL enzyme inhibitors, primary screen, biochemical, fluorescence polarization. Prolyl endopeptidase-like (Homo sapiens), Q4J6C6. recombinant PREPL, fluorescence polarization activity-based probe. inhibition, % at 5.96 µM. 320,000 compounds, 0.68% hits; in the data active = inhibition above about 43%;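 note: 0% = enzyme with DMSO and 100% = wells lacking enzyme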
LYPLA2 counter = LYPLA2 inhibitors, primary screen, counter-screen for PME1 inhibitor project, biochemical, fluorescence polarization, FP-Rh probe ABPP; Acyl-protein thioesterase 2 (Homo sapiens), O95372; recombinant LYPLA2; inhibition, % at 5.9 µM; 320,000 compounds, 0.38% hits; AID 2177, 2009;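 active = inhibition above the screen-wide mean plus 3 SD, limit set per campaign, cut at about 26% in these data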;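 note: 0% = LYPLA2 with DMSO and 100% = wells lacking LYPLA2 enzyme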
Target sequence (O95372 whole entry, looked up): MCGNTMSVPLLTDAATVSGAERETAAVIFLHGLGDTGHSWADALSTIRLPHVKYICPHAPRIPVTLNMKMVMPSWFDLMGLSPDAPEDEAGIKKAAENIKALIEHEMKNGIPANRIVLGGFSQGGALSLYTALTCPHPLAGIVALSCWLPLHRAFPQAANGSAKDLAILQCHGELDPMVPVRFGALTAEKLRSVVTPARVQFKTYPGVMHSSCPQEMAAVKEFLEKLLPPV
LYPLA1 inh = LYPLA1 inhibitors, primary screen, counter-screen for PME1 inhibitor project, biochemical, fluorescence polarization, FP-Rh probe ABPP. recombinant LYPLA1. inhibition, % at 5.9 µM. 320,000 compounds, 0.16% hits;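 active = inhibition above the mean of all tested compounds plus 3 SD, set per campaign, cut at about 14% in these data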;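 note: inhibitors block serine hydrolase probe labeling of LYPLA1 so polarization falls; 0% = enzyme with DMSO and 100% = wells lacking LYPLA1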
Target sequence (O75608 whole entry, looked up): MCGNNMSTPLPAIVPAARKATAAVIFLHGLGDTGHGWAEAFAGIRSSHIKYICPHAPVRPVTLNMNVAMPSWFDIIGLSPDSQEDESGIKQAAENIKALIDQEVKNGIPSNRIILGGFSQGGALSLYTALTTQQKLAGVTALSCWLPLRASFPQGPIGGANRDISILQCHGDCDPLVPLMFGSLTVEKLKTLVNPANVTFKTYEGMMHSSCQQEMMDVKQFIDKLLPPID
* marks the source's active call; other numbers are inactive results; . = no result given; ! = not active in a repeat. Most compounds without a hit are left out; they make up all but 1.3% or so of the library.

SMILES | PME-1 primary | Fam108B counter | PREPL inhibitor | LYPLA2 counter | LYPLA1 inh
O=C(NNc1c2ccccc2nc2ccccc12)c1cccc(O)c1 | 39.9* | 6.0 | 30.9 | -3.8 | -1.9
COc1ccc(OCC(=O)Nc2ccc(N3CCN(C(=O)c4ccco4)CC3)cc2)cc1 | -5.8 | 0.4 | 25.6 | 9.5 | 2.2
CCC(C(=O)NCc1cccs1)n1nc(C)n2c(cc3occc32)c1=O (stereo not drawn) | -0.6 | -1.5 | 2.9 | 6.9 | -0.7
COc1cc(N/N=C(\C)c2ccc(O)c(C)c2)nc(-c2ccccc2)n1 | 30.2* | 4.0 | 3.6 | -6.7 | -9.4
Cc1ccc2c(c1)[C@@H]1CN(C)CC[C@@H]1N2S(=O)(=O)c1ccc([N+](=O)[O-])cc1 | 0.4 | -1.1 | 3.7 | -3.0 | 3.2
COc1ccc(C(=O)c2sc3nc(-c4ccccc4)ccc3c2N)cc1 | 34.7* | 13.9 | 13.3 | 14.2 | -3.5
N#Cc1c(N)nc2c3c(sc(=N)c2c1N)NC(=O)CC3c1c(F)cccc1Cl (stereo not drawn) | 63.5* | 11.9 | 40.1 | -2.1 | -7.9
NC(=O)c1sc2nc(-c3ccccc3)c3c(c2c1N)CCCC3 | 32.8* | 5.2 | 27.8 | 1.2 | 0.3
Cc1ccc(-c2nnc(Nc3ccc4c(c3)OCO4)c3ccccc23)cc1S(=O)(=O)NC(C)C | 20.1 | 7.2 | 50.0* | 5.5 | -3.1
Brc1ccc(-c2ccc(C3Nc4cccc5cccc(c45)N3)o2)cc1 | 41.3* | . | 16.3 | -5.2 | -13.9
COCCn1nnnc1C(c1cccs1)N1CCN(c2nc3ccccc3s2)CC1 (stereo not drawn) | 4.0 | 1.1 | 50.3* | -3.1 | -1.7
CC1(C)CC(=O)C2=C(C1)N1C(=C(C#N)C2c2ccc(Cl)cc2)N=C(N)c2ccccc21 (stereo not drawn) | 31.3* | 1.2 | 8.2 | -1.6 | -2.8
CC1CCCN(S(=O)(=O)c2ccc(C(=O)Nc3nnc(-c4ccco4)o3)cc2)C1 (stereo not drawn) | -4.5 | -6.2 | 0.1 | -3.0 | -7.8
C/C(=N\NC(=O)c1c(Cl)cnn1C)c1ccc(NC(=O)c2ccncc2)cc1 | -6.8 | -1.1 | -0.8 | -0.1 | -3.2
Nc1nc(CSc2n[nH]c(-c3ccccc3)n2)nc(Nc2ccccc2)n1 | -9.3 | -2.3 | -17.0 | 2.8 | -0.2
Cc1ccccc1OCCn1cc(C(=S)N2CCN(C)CC2)c2ccccc21 | -0.1 | 5.2 | 58.5* | -7.3 | 0.7
Cc1ccc(S(=O)(=O)n2[nH]c(=O)cc2N)cc1 | 1.9 | -0.6 | 2.3 | 2.0 | 1.8
COc1cccc(/C=N/NC(=O)c2ccc3nc[nH]c3c2)c1O | 1.4 | -4.4 | -11.4 | 2.8 | -0.1
CCOC(=O)C(C)On1c(-c2ccccc2)nc2ccc([N+](=O)[O-])cc21 (stereo not drawn) | 27.4* | 2.6 | 9.6 | 7.9 | -0.1
O=C(COc1ccccc1)N1CCN(c2ccc([N+](=O)[O-])c(N3CCCCC3)c2)CC1 | -1.6 | -1.1 | 15.9 | 4.8 | 12.3
C=CCc1cccc2cc(C(=O)NNC(=O)CC#N)c(=O)oc12 | -0.7 | 7.7 | 16.5 | 2.3 | -0.3
CCOc1ccc(NC(=O)CCN2CCN(S(=O)(=O)c3cc(Cl)ccc3OC)CC2)cc1 | -3.9 | 2.6 | 29.8 | 22.1 | 2.8
CCCN1CCCc2cc(CN)ccc21 | 7.0 | 10.9 | 63.3* | 18.0 | 3.3
Cc1sc2ncnc(OCC(=O)N3CCN(S(=O)(=O)c4ccc(Cl)cc4)CC3)c2c1C | 40.3* | 1.6 | -5.8 | 7.3 | -1.4
Cc1nc2cc(C(=O)O)ccc2n1C1CCCCC1 | 2.6 | 3.4 | 3.4 | -1.1 | -2.6
SMILES | PME-1 primary | Fam108B counter | PREPL inhibitor | LYPLA2 counter | LYPLA1 inh
COc1ccc(-c2ccc(CNCc3ccccn3)o2)cc1Cl | 0.9 | 1.8 | 51.0* | 3.8 | 1.9
CC(=O)c1ccc(OCc2cc(C(=O)N(C)Cc3nc4c(C)cccc4[nH]3)no2)cc1 | 3.5 | 6.2 | -6.8 | 10.7 | 2.1
C#CCOCCOCCOCCNc1nc(N2CCN(C(=O)CCCCCCCCCCNC(=O)[C@H]([C@@H](C)CC)n3cc(CCCCN=C(N)N)nn3)CC2)nc(N2CCN(C(=O)CCCCCCCCCCNC(=O)[C@H]([C@@H](C)CC)n3cc(CCCCN=C(N)N)nn3)CC2)n1 | -11.8 | -23.4 | 67.8* | 32.7* | -2.5
O=C(NNc1c2ccccc2nc2ccccc12)c1ccc(O)cc1 | 49.4* | 7.9 | 35.9 | 1.4 | -0.6
CN(C)c1ccc(NC(=O)Nc2cccc(Cl)c2)cc1 | 32.1* | 5.4 | 19.4 | 2.9 | -3.6
O=C(NCc1ccc(F)cc1)c1cc(C(=O)C2CC2)c[nH]1 | 2.8 | 0.1 | -3.6 | -2.6 | -5.0
C=CCSc1nnc(NC(=O)CN2C(=O)NC3(CCCC3)C2=O)s1 | -7.0 | -3.1 | 18.6 | 4.0 | 2.4
Cc1ccc(Nc2c([N+](=O)[O-])ccc3c2=NC2(CCCCC2)N=3)cc1 | 31.2* | 15.9 | 7.6 | 14.3 | 0.7
CC(C)(C)c1ccc(OCc2ccc(C(=O)N/N=C/c3ccc(O)c(O)c3)cc2)cc1 | 16.5 | 26.9* | 24.5 | -0.1 | -11.0
Nc1ccccc1-c1nc2ccccc2c(=O)o1 | -2.1 | 3.5 | 4.9 | -3.0 | -3.0
CC(CCC(C)C(C)(C)C)[C@@H]1CC[C@H]2C3C[C@H](OS(O)(=S)=S)[C@H]4C[C@H](OS(O)(=S)=S)[C@@H](OS(O)(=S)=S)C[C@]4(C)[C@H]3CC[C@]12C (stereo partly drawn) (tested in a mixture with another compound) | . | . | 46.3*! | . | .
C#CCOCCOCCOCCNc1nc(N2CCOCC2)nc(N2CCN(C(=O)[C@H](Cc3cc4ccccc4[nH]3)n3cc([C@@H](N)Cc4ccc(O)cc4)nn3)CC2)n1 | -1.2 | -0.8 | 20.6 | 2.4 | -0.2
c1ccc2c3c([nH]c2c1)-c1[nH]ncc1CC3 | 11.2 | 5.2 | 9.7 | -7.7 | -1.1
CCOC(=O)c1c2c(n(C)c1COC)C(=O)C(=O)c1ccc(Br)cc1-2 | -4.5 | 28.6* | 9.8 | -2.5 | -3.6
COc1ccc(CCNC(=O)CSc2nc(=O)[nH]c3c2CCC3)cc1OC | 1.0 | 0.1 | 2.0 | -0.8 | -2.2
Cc1c(C=Nc2ccc(S(=O)(=O)CCO)cc2)c(O)[nH]c(=O)c1C#N | -2.5 | 3.2 | 3.9 | 0.3 | -1.1
CCOc1cc(/C=N/NC(=O)c2cccc([N+](=O)[O-])c2)ccc1OS(=O)(=O)c1ccccc1 | 41.4* | 9.1 | 1.9 | -3.6 | -17.4
CC(C)C(NS(=O)(=O)c1ccc2c(c1)OCCCO2)C(=O)O (stereo not drawn) | -3.9 | -0.4 | 1.4 | -4.7 | 0.8
C=CCn1c(O)c(N=Nc2ccccc2O)c2ccccc21 | 33.6* | . | 32.2 | 8.0 | -2.6
CCN(CC)c1ccc(S(=O)(=O)N2CCOCC2)cc1NC(=O)CN1CCN(Cc2ccccc2)CC1 | 59.4* | 3.7 | 27.3 | 0.3 | 1.0
C#CCOCCOCCOCCNc1nc(N2CCOCC2)nc(N2CCN(C(=O)CCCCCCCCCCNC(=O)[C@@H]([C@H](C)CC)n3cc(CCCCCN)nn3)CC2)n1 | -0.2 | 1.7 | 15.5 | 8.7 | -1.7
CCn1cc(C(=O)NC(C)C)c(=O)c2cc(F)c(N3CCN(C(=O)c4ccco4)CC3)cc21 | -3.6 | 2.0 | 2.6 | 8.1 | 2.5
Oc1c(Cl)cc(Cl)cc1Sc1cc(Cl)cc(Cl)c1O | 41.6* | 44.1* | 48.0* | 3.8 | -9.9
